# Laboratory results as given in article PMC7862700, “An all-to-all approach to the identification of sequence-specific readers for epigenetic DNA modifications on cytosine”.
# Tests used:
# Test in all cases: DAPPL (digital affinity profiling via proximity ligation, sequencing); 10 mM Tris-HCl pH 7.5, 50 mM NaCl, 1 mM DTT, 4% glycerol, room temperature, 30 min; GST-TFs on glutathione beads, 16-mer random dsDNA library, 0.1% formaldehyde crosslink after washing; high values mean tight binding
# Details in all cases: protein: recombinant; tags: N-terminal GST; dsDNA, one strand shown
# [1] = target: T1, ERF (Homo sapiens, UniProt P50548 1-548)
# T1 sequence: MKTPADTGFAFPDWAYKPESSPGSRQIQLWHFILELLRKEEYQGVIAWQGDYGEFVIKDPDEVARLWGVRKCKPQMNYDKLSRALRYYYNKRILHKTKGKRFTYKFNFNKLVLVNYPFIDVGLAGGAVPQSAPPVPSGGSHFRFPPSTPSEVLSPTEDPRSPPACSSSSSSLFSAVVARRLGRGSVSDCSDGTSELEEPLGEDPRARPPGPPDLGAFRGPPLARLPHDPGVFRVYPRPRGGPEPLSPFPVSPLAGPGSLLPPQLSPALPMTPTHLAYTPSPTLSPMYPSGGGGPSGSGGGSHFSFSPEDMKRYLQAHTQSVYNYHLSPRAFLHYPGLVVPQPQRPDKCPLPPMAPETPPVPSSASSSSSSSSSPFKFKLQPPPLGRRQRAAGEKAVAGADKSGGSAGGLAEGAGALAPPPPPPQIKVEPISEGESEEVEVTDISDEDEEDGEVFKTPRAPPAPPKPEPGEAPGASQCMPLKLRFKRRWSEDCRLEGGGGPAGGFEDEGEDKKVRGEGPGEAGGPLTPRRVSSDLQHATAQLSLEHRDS
# Outline: (§1)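 In yeast, human transcription factors were expressed with a GST fusion, then pulled down on glutathione beads and given DNA barcodes. Pooled with a tag-only sample, they were exposed to 200 nmole of a 16-mer random double-stranded DNA library (Tris/NaCl/DTT/glycerol buffer, room temperature, 30 min), washed, crosslinked with 0.1% formaldehyde, proximity-ligated using BsaI/T4 ligase for 1 h at 37 °C, PCR-amplified and read on an Illumina NextSeq500. Each hexamer's frequency of reads for a factor, divided by the matching frequency for the tag-only sample, gives the binding signal.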
# [2] = target: T2, ETV3L (Homo sapiens, UniProt Q6ZN32 1-361)
# T2 sequence: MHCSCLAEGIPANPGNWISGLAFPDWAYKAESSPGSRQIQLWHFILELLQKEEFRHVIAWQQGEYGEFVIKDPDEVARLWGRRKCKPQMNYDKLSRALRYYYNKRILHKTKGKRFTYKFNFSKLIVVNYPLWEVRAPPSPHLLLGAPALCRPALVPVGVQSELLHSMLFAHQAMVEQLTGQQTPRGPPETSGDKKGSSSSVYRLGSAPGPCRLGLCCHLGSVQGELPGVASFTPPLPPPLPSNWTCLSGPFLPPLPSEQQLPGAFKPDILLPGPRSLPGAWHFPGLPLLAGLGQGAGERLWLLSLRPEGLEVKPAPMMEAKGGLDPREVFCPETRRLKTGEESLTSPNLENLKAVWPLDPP
# Outline: as §1
# [3] = target: T3, ETS2 (Homo sapiens, UniProt P15036 1-469)
# T3 sequence: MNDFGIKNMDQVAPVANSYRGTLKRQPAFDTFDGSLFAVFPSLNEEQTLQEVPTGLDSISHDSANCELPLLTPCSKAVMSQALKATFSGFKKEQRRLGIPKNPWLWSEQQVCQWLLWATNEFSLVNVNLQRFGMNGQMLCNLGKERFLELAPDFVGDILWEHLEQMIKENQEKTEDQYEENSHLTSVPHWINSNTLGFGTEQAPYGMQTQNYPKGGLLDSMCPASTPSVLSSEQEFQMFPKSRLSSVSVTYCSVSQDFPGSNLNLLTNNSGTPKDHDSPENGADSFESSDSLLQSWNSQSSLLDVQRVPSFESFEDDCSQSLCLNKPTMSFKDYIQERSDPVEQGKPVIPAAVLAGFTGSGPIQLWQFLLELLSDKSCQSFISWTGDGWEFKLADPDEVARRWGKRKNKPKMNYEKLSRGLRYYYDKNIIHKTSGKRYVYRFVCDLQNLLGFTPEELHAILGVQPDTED
# Outline: as §1
# [4] = target: T4, SPDEF (Homo sapiens, UniProt O95238 1-335)
# T4 sequence: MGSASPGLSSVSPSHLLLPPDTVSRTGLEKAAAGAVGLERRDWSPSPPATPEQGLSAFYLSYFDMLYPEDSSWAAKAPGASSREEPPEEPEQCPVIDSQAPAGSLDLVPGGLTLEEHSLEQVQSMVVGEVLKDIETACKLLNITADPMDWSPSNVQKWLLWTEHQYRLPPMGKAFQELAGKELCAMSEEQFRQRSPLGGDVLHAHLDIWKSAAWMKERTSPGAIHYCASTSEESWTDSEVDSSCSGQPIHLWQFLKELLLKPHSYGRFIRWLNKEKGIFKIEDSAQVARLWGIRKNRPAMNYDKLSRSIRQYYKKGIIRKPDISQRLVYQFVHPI
# Outline: as §1
# [5] = target: T5, ETV7 (Homo sapiens, UniProt Q9Y603 1-341)
# T5 sequence: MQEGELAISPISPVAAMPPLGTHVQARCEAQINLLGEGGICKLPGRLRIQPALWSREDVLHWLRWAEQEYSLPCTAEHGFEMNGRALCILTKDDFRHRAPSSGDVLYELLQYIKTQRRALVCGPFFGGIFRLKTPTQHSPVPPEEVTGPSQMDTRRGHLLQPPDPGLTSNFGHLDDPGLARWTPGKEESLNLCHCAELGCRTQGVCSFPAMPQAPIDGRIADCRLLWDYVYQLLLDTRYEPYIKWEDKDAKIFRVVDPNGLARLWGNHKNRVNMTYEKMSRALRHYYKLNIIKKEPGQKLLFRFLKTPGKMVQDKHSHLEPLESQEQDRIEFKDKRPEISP
# Outline: as §1
# [6] = target: T6, ELF5 (Homo sapiens, UniProt Q9UKW6-2 1-255)
# T6 sequence: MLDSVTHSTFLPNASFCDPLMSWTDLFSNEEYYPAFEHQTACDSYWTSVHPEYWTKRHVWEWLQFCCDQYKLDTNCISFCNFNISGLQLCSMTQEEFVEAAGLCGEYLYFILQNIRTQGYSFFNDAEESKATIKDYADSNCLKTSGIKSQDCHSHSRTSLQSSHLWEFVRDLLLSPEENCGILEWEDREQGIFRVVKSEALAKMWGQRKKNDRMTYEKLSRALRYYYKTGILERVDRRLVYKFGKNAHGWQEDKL
# Outline: as §1
# [7] = target: T7, ETV3 (Homo sapiens, UniProt P41162-2 1-143)
# T7 sequence: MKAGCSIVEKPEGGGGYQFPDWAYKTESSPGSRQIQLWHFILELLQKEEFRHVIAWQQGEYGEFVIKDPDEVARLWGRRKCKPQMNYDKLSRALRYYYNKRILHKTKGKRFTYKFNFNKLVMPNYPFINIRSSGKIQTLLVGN
# Outline: as §1
# [8] = target: ETV6 (Homo sapiens, UniProt P41212 1-452)
# Outline: as §1
# ETV6, sequence (P41212 whole entry): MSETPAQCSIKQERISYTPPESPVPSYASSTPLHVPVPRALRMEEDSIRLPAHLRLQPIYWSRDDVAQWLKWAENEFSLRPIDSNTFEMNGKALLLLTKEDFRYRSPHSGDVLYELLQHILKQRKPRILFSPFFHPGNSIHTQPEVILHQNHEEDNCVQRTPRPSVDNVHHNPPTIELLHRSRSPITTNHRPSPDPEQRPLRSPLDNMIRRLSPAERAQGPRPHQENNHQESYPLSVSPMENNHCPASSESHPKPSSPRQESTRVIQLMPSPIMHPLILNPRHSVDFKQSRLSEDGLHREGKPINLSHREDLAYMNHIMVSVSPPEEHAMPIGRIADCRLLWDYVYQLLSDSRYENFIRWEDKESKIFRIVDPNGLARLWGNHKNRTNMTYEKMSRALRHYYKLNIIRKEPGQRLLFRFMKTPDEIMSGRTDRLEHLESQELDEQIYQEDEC
Sequence,binding signal [1],binding signal [2],binding signal [3],binding signal [4],binding signal [5],binding signal [6],binding signal [7],binding signal [8]
CCAATT,"1.23 fold enrichment (6-mer frequency, TF over GST control)","1.24 fold enrichment (6-mer frequency, TF over GST control)","1.25 fold enrichment (6-mer frequency, TF over GST control)","1.19 fold enrichment (6-mer frequency, TF over GST control)","1.21 fold enrichment (6-mer frequency, TF over GST control)","1.14 fold enrichment (6-mer frequency, TF over GST control)","1.23 fold enrichment (6-mer frequency, TF over GST control)","1.24 fold enrichment (6-mer frequency, TF over GST control)"
CCTTTC,"1.62 fold enrichment (6-mer frequency, TF over GST control)","1.54 fold enrichment (6-mer frequency, TF over GST control)","1.59 fold enrichment (6-mer frequency, TF over GST control)","1.5 fold enrichment (6-mer frequency, TF over GST control)","1.39 fold enrichment (6-mer frequency, TF over GST control)","1.75 fold enrichment (6-mer frequency, TF over GST control)","1.62 fold enrichment (6-mer frequency, TF over GST control)","1.62 fold enrichment (6-mer frequency, TF over GST control)"
TTCACG,"1.44 fold enrichment (6-mer frequency, TF over GST control)","1.32 fold enrichment (6-mer frequency, TF over GST control)","1.34 fold enrichment (6-mer frequency, TF over GST control)","1.34 fold enrichment (6-mer frequency, TF over GST control)","1.43 fold enrichment (6-mer frequency, TF over GST control)","1.38 fold enrichment (6-mer frequency, TF over GST control)","1.35 fold enrichment (6-mer frequency, TF over GST control)","1.43 fold enrichment (6-mer frequency, TF over GST control)"
TGGTTT,"1.53 fold enrichment (6-mer frequency, TF over GST control)","1.51 fold enrichment (6-mer frequency, TF over GST control)","1.54 fold enrichment (6-mer frequency, TF over GST control)","1.49 fold enrichment (6-mer frequency, TF over GST control)","1.44 fold enrichment (6-mer frequency, TF over GST control)","1.54 fold enrichment (6-mer frequency, TF over GST control)","1.52 fold enrichment (6-mer frequency, TF over GST control)","1.67 fold enrichment (6-mer frequency, TF over GST control)"
TCGACA,"1.35 fold enrichment (6-mer frequency, TF over GST control)","1.3 fold enrichment (6-mer frequency, TF over GST control)","1.31 fold enrichment (6-mer frequency, TF over GST control)","1.23 fold enrichment (6-mer frequency, TF over GST control)","1.39 fold enrichment (6-mer frequency, TF over GST control)","1.27 fold enrichment (6-mer frequency, TF over GST control)","1.4 fold enrichment (6-mer frequency, TF over GST control)","1.42 fold enrichment (6-mer frequency, TF over GST control)"
ATCCAT,"1.26 fold enrichment (6-mer frequency, TF over GST control)","1.11 fold enrichment (6-mer frequency, TF over GST control)","1.17 fold enrichment (6-mer frequency, TF over GST control)","1.17 fold enrichment (6-mer frequency, TF over GST control)","1.11 fold enrichment (6-mer frequency, TF over GST control)","1.09 fold enrichment (6-mer frequency, TF over GST control)","1.19 fold enrichment (6-mer frequency, TF over GST control)","1.09 fold enrichment (6-mer frequency, TF over GST control)"
CGTATA,"1.13 fold enrichment (6-mer frequency, TF over GST control)","1.1 fold enrichment (6-mer frequency, TF over GST control)","1.11 fold enrichment (6-mer frequency, TF over GST control)","1.21 fold enrichment (6-mer frequency, TF over GST control)","1.15 fold enrichment (6-mer frequency, TF over GST control)","1.16 fold enrichment (6-mer frequency, TF over GST control)","1.18 fold enrichment (6-mer frequency, TF over GST control)","1.08 fold enrichment (6-mer frequency, TF over GST control)"
TATCCA,"1.27 fold enrichment (6-mer frequency, TF over GST control)","1.28 fold enrichment (6-mer frequency, TF over GST control)","1.28 fold enrichment (6-mer frequency, TF over GST control)","1.21 fold enrichment (6-mer frequency, TF over GST control)","1.34 fold enrichment (6-mer frequency, TF over GST control)","1.27 fold enrichment (6-mer frequency, TF over GST control)","1.23 fold enrichment (6-mer frequency, TF over GST control)","1.2 fold enrichment (6-mer frequency, TF over GST control)"
TTATGG,"1.31 fold enrichment (6-mer frequency, TF over GST control)","1.32 fold enrichment (6-mer frequency, TF over GST control)","1.26 fold enrichment (6-mer frequency, TF over GST control)","1.26 fold enrichment (6-mer frequency, TF over GST control)","1.36 fold enrichment (6-mer frequency, TF over GST control)","1.28 fold enrichment (6-mer frequency, TF over GST control)","1.44 fold enrichment (6-mer frequency, TF over GST control)","1.35 fold enrichment (6-mer frequency, TF over GST control)"
